# In PubChem BioAssay (NCI):
# About 83,000 compounds went through this panel and 20% of them were active in at least one assay; those are over-represented in the sample as a whole.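 Single-concentration screen, 48 h exposure, 96-well plates. Endpoint: percent growth. Below 10 = active.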 Values without a mark were called inactive. The source made the active and inactive calls.
# How the values were obtained:
# Experiment in all cases: NCI-60 one-dose screen, 48 h (100 = growth as untreated, 0 = no growth, -100 = all killed)
# Details in all cases: 10 µM unless noted
# NCI-H23 lung = tested on: NCI-H23 lung
# NCI-H226 lung = tested on: NCI-H226 lung
# NCI-H322M lung = tested on: NCI-H322M lung
# HOP-62 NSCLC = tested on: HOP-62 NSCLC
# NCI-H460 lung = tested on: NCI-H460 lung
# HOP-92 NSCLC = tested on: HOP-92 NSCLC
# NCI-H522 lung = tested on: NCI-H522 lung
# A549/ATCC NSCLC = tested on: A549/ATCC NSCLC
# 786-0 renal = tested on: 786-0 renal
# COLO 205 colon = tested on: COLO 205 colon
SMILES,growth (NCI-H23 lung),growth (NCI-H226 lung),growth (NCI-H322M lung),growth (HOP-62 NSCLC),growth (NCI-H460 lung),growth (HOP-92 NSCLC),growth (NCI-H522 lung),growth (A549/ATCC NSCLC),growth (786-0 renal),growth (COLO 205 colon)
Cc1oc2ccc(O)c(CN3CCCCCC3)c2c1C(=O)Nc1ccc(C(F)(F)F)cc1,69.9%,72.4%,69.3%,70.4%,51.5%,34.9%,72.5%,61.2%,49.5%,48.7%
CC(=O)c1c(/C=C/c2ccc(C)cc2)c2ccccc2[nH]c1=O,86.5%,63%,91.2%,89.4%,91.3%,73.1%,84.6%,85.4%,97.8%,105%
O=[N+]([O-])c1ccc(N/N=C\c2cc(Cl)ccc2O)nc1,32.7%,100%,30.4%,45.6%,12.8%,59.7%,31.3%,50.4%,34%,50.1%
O=C1CCC(C(=O)N/N=C/c2ccc([N+](=O)[O-])cc2)N1 (stereo not given),98.6%,106%,102%,110%,101%,89.1%,96.1%,102%,95.5%,108%
CC1(C)CC(=O)C2=C(C1)OC(C(=O)c1ccccc1)C2c1cccc(Oc2ccccc2)c1 (stereo not given),48.5%,53.3%,75.1%,66.7%,51.4%,13.4%,38.2%,29.9%,53.1%,38.3%
O=CN1N=C(c2cccc(Nc3ccncc3)c2)CC1c1ccc2c(c1)OCO2 (stereo not given),89.7%,85.7%,99.4%,80.2%,105%,73.4%,83.3%,83.8%,95.3%,113%
FC(F)(F)c1cc(N2CCCCC2)nc(NCCCNc2ccnc3cc(Cl)ccc23)n1,27.2%,73.6%,80%,73.5%,74.4%,32.9%,47.4%,50.5%,59.7%,7.41% (active)
O=C(Nc1cccc(Cl)c1)Oc1c(Cl)c(Cl)c(Cl)c(Cl)c1Cl,88.1%,83.8%,109%,81.7%,101%,58.7%,83.9%,96.8%,97.9%,101%
COc1cc(/C=C/c2cc(/C=C/c3ccc(O)c(OC)c3)n(C(=O)Nc3ccc(C)cc3C)n2)ccc1O,-26.1% (active),-3.7% (active),8.13% (active),-35.7% (active),1.87% (active),-27% (active),6.31% (active),-3.98% (active),-59.1% (active),-65.6% (active)
C#Cc1ccc(NC(=O)Cc2ccc(/C=C/C(=O)c3nccn3C)cc2)cc1,40.4%,90.6%,57.6%,48.3%,22.6%,96.5%,68.1%,74.6%,30%,66%
CN1/C(=C/C=C/c2n(Cc3ccc4ccccc4c3)c(Cl)c(Cl)[n+]2Cc2ccc3ccccc3c2)Oc2ccccc21,-80% (active),-75.4% (active),-10.6% (active),-85.7% (active),-74.5% (active),-81% (active),-81.6% (active),-86.7% (active),-82.6% (active),-80.1% (active)
O=C(NCCN1CCOCC1)c1cncnc1Nc1ccc2c(ccn2Cc2ccccn2)c1,102%,95.2%,105%,102%,103%,93.8%,83.7%,101%,98.5%,95.6%
COc1cc2c(c(OC)c1OC)CCC(c1cccc(NC(=O)c3cccc(Cl)c3)c1)O2 (stereo not given),92.7%,79.8%,90.3%,92.8%,96.9%,83.1%,62.1%,85%,96.7%,94.2%
CCN1CCN(c2nc(NNC(=O)c3ccc(OC)cc3)nc(N3CCN(C(c4ccccc4)c4ccccc4)CC3)n2)CC1,53.3%,71.9%,84.1%,83.6%,-6.88% (active),58.7%,85.3%,64.4%,22.9%,-8.98% (active)
Clc1nc(N2CCC[N+]3(CC2)CC[N+]2(CCCNCC2)CC3)nc(N2CCC[N+]3(CC2)CC[N+]2(CCCNCC2)CC3)n1 (stereo not given),89.2%,68.4%,99.7%,91.1%,76.8%,131%,94%,86.1%,72.8%,106%
O=C1N/C(=N/N=C(c2ccccc2)c2ccccc2)S/C1=C\c1ccc(Br)cc1,94.1%,84.7%,95%,98.1%,98.4%,92.3%,69.6%,74.7%,98%,104%
C#CCOc1cc(/C=N/Nc2nc(-c3ccc(OC)cc3)cs2)ccc1O,58.8%,89.6%,92.4%,97%,88.4%,86.3%,76.1%,74.2%,92.6%,103%
COc1ccc(-c2cc(-c3ccc(Cl)cc3)c(C#N)c(=O)n2CCCCC(=O)NO)cc1,84.9%,77.2%,77.3%,66.5%,99.1%,87.2%,58.8%,82.7%,80.2%,86.3%
COc1cc(/C=C/C(=O)c2ccc(-n3cc(CN4CCN(c5cc6c(cc5F)c(=O)c(C(=O)O)cn6C5CC5)CC4)nn3)cc2)cc(OC)c1OC,77.6%,74.8%,88.8%,85.4%,85.9%,88%,88%,90.5%,72.2%,112%
COc1cc2c(c(OC)c1OC)CCC(c1cccc(C(=O)Nc3ccc([N+](=O)[O-])cc3)c1)O2 (stereo not given),47.2%,48.3%,68.3%,76.7%,58.8%,42.6%,49.6%,55.2%,70.1%,73.2%
Cc1[nH]c(C2CC(c3ccc(C(F)(F)F)c(F)c3)=NN2C)c(C)c1C(=O)NCC(F)(F)F (stereo not given),95.4%,93.3%,92.7%,106%,101%,114%,88.9%,95.5%,109%,114%
COc1ccc(S(=O)(=O)N(C)c2oc(-c3ccc(Cl)cc3)nc2C#N)cc1,79.7%,94.9%,98.2%,82.7%,95.9%,77.2%,83%,87.3%,98.2%,97.9%
Cn1ccnc1C(=O)/C=C/c1ccc(C(=O)Nc2ccccc2F)cc1,27.4%,50.7%,14.6%,3.72% (active),-0.603% (active),16.2%,39.7%,17.1%,18.5%,32.7%
Cc1[nH]c(C(=O)Nc2ccccc2OC2CCNC2)c(Cl)c1Cl (stereo not given),87.1%,80.6%,92.1%,78.7%,72.6%,72.6%,60.7%,101%,68.9%,83.5%
CC1OC(C(=O)N2CCN(CCO)CC2)CC1COC1CCCCC1 (stereo not given),94% [50 µM],84.3% [50 µM],90.9% [50 µM],85.7% [50 µM],100% [50 µM],87% [50 µM],93.2% [50 µM],94.2% [50 µM],109% [50 µM],105% [50 µM]
COc1cc(CNC(=O)CCCC/C=C/C(C)C)ccc1OCc1cn(-c2cccc([N+](=O)[O-])c2)nn1,88%,90.9%,94.1%,97.4%,91.8%,70.4%,82.6%,92%,73.4%,107%
